Assay [1] can be described thus: CEETOX_H295R_DOC: CeeTox H295R High-throughput Steroidogenesis Assay for DOC (AID 2283439). Particulars: actives raise or lower the signal. Put shortly:
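Secreted DOC was quantified from H295R media by HPLC-MS/MS after 48 h chemical exposure following 48 h forskolin (10 uM) prestimulation. Values were fitted in both directions relative to DMSO, the negative control and baseline.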

A short description of assay [2]: CEETOX_H295R_ESTRADIOL: CeeTox H295R High-throughput Steroidogenesis Assay for Estradiol (AID 2283440).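 Note: estradiol secreted into medium quantified by LC-MS/MS after dansyl derivatisation.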 The settings on record: actives raise or lower the signal. Put shortly: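 H295R adrenocortical cells were prestimulated with 10 uM forskolin for 48 h, then exposed to test chemical in 0.1% DMSO for 48 h. Medium estradiol was extracted with MTBE, dansyl-derivatized and quantified by HPLC-MS/MS; bidirectional fit versus DMSO.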

Assay [3] is described as follows: CEETOX_H295R_ESTRONE: CeeTox H295R High-throughput Steroidogenesis Assay for Estrone (AID 2283441).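 Note: estrone secreted into medium measured by LC-MS/MS after dansyl derivatization.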 The settings on record: actives raise or lower the signal. Put shortly: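 H295R cells; 48 h forskolin (10 uM) prestimulation; 48 h compound exposure, 0.1% DMSO final. Medium estrone: MTBE extraction, dansyl derivatization, HPLC-MS/MS. Bidirectional fit vs DMSO.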

Assay [4] is described as follows: CEETOX_H295R_PROG: CeeTox H295R High-throughput Steroidogenesis Assay for Progesterone (PROG) (AID 2283442).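 For AC50: human H295R adrenal cells primed with 10 µM forskolin before dosing.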 Particulars: actives raise or lower the signal. Put shortly: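 H295R human adrenal cells were prestimulated with 10 uM forskolin for 48 h, then exposed to test chemical (0.1% DMSO final) for 48 h. Medium progesterone was MTBE-extracted and quantified by HPLC-MS/MS, with bidirectional fitting against DMSO.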

Read-out in assay [5]: Tumor necrosis factor receptor superfamily member 6 (Homo sapiens) (UniProt P25445)
The assay is described as follows: LTEA_HepaRG_FAS: Life Technologies and Expression Analysis (LTEA) Assay for Fas cell surface death receptor (FAS) using HepaRG (AID 2283447). The settings on record: mRNA level, 48 h; actives raise or lower the signal. Put shortly:
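Differentiated HepaRG cells in serum-free induction medium were exposed 48 h to 8 half-log concentrations up to 100 uM in 0.5% DMSO, in duplicate. FAS mRNA was measured by qRT-PCR normalised to ACTB, GAPDH and POLR2A; bidirectional fit versus DMSO.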

Read-out in assay [6]: Fatty acid synthase (Homo sapiens) (UniProt P49327)
The assay is described as follows: LTEA_HepaRG_FASN: Life Technologies and Expression Analysis (LTEA) Assay for Fatty Acid Synthase (FASN) using HepaRG (AID 2283448). The settings on record: mRNA level, 48 h; actives raise or lower the signal. The gist of the method:
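Transcript-level assay: HepaRG liver cells are treated for 48 h across an eight-point range topping at 100 uM, and FASN mRNA, normalized to three housekeeping genes, is compared with DMSO controls in both directions.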

Read-out in assay [7]: Cyclin D2 (CCND2), CCND2 (gene 894)
In words: LTEA_HepaRG_CCND2: Life Technologies and Expression Analysis (LTEA) Assay for Cyclin D2 (CCND2) using HepaRG (AID 2283449).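 Note: CCND2 transcript measured by TaqMan qRT-PCR and normalised to three housekeeping genes.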 Particulars: mRNA level, 48 h; actives raise or lower the signal. The gist of the method: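 Chemicals in 0.5% DMSO, eight half-log concentrations from 100 uM top, were applied in duplicate for 48 h to human HepaRG cells in serum-free induction medium. CCND2 mRNA by TaqMan qRT-PCR, normalised to ACTB/GAPDH/POLR2A; bidirectional fit versus DMSO.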

Read-out in assay [8]: Cyclin Dependent Kinase Inhibitor 1A (CDKN1A), CDKN1A (gene 1026)
The assay is described as follows: LTEA_HepaRG_CDKN1A: Life Technologies and Expression Analysis (LTEA) Assay for Cyclin Dependent Kinase Inhibitor 1A (CDKN1A) using HepaRG (AID 2283450). Particulars: mRNA level, 48 h; actives raise or lower the signal. Put shortly: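 Differentiated human HepaRG cells, pre-cultured 48 h, were exposed in duplicate for 48 h in serum-free induction medium to eight half-log concentrations up to 100 uM (0.5% DMSO). CDKN1A mRNA was measured by qRT-PCR, normalized to ACTB/GAPDH/POLR2A, bidirectionally fitted versus DMSO.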

Read-out in assay [9]: Cyclin D1 (CCND1), CCND1 (gene 595)
The assay is described as follows: LTEA_HepaRG_CCND1: Life Technologies and Expression Analysis (LTEA) Assay for Cyclin D1 (CCND1) using HepaRG (AID 2283451). The settings on record: mRNA level, 48 h; actives raise or lower the signal. Put shortly: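 Differentiated human HepaRG cells in serum-free induction medium were exposed 48 h to eight half-log concentrations up to 100 uM in 0.5% DMSO; mRNA quantified by TaqMan qRT-PCR, normalized to ACTB, GAPDH, POLR2A, fitted bidirectionally versus DMSO.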

Read-out in assay [10]: catalase (CAT), CAT (gene 847)
The assay is described as follows: LTEA_HepaRG_CAT: Life Technologies and Expression Analysis (LTEA) Assay for catalase (CAT) using HepaRG (AID 2283452). Particulars: mRNA level, 48 h; actives raise or lower the signal. Put shortly: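 HepaRG cells in serum-free induction medium, 0.5% DMSO vehicle, exposed 48 h in duplicate over 8 half-log concentrations from 100 uM. CAT mRNA measured by qRT-PCR, normalized to ACTB, GAPDH, POLR2A; bidirectional fit versus DMSO.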

Read-out in assay [11]: flavin-containing dimethylaniline monooxygenases 3 (FMO3), FMO3 (gene 2328)
The assay is described as follows: LTEA_HepaRG_FMO3: Life Technologies and Expression Analysis (LTEA) Assay for flavin-containing dimethylaniline monooxygenases 3 (FMO3) using HepaRG (AID 2283453). The settings on record: mRNA level, 48 h; actives raise or lower the signal. The gist of the method: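 HepaRG, 48 h exposure, 8-pt half-log series from 100 uM, 0.5% DMSO vehicle, duplicates; FMO3 transcript by Fluidigm TaqMan qRT-PCR, housekeeping-normalized; gain/loss fit vs DMSO.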

Read-out in assay [12]: Cytochrome P450 (CYP1A1), CYP1A1 (gene 1543)
In words: LTEA_HepaRG_CYP1A1: Life Technologies and Expression Analysis (LTEA) Assay for Cytochrome P450 (CYP1A1) using HepaRG (AID 2283454). Particulars: mRNA level, 48 h; actives raise or lower the signal. Put shortly: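 Differentiated HepaRG cells in serum-free induction medium were exposed in duplicate for 48 h to eight half-log concentrations up to 100 uM in 0.5% DMSO. CYP1A1 mRNA was quantified by TaqMan qRT-PCR, normalized to ACTB, GAPDH and POLR2A.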

Read-out in assay [13]: CFLAR gene, CFLAR (gene 8837)
In words: LTEA_HepaRG_CFLAR: Life Technologies and Expression Analysis (LTEA) Assay for CFLAR gene using HepaRG (AID 2283455). Particulars: mRNA level, 48 h; actives raise or lower the signal. The gist of the method:
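Differentiated HepaRG cells in serum-free induction medium were exposed 48 h in duplicate to eight half-log concentrations up to 100 uM in 0.5% DMSO; mRNA measured by TaqMan qRT-PCR, normalized to ACTB, GAPDH, POLR2A; bidirectional fitting versus DMSO.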

Read-out in assay [14]: Forkhead box O1 (FOXO1), FOXO1 (gene 2308)
The assay is described as follows: LTEA_HepaRG_FOXO1: Life Technologies and Expression Analysis (LTEA) Assay for Forkhead box O1 (FOXO1) using HepaRG (AID 2283456). The settings on record: mRNA level, 48 h; actives raise or lower the signal. The gist of the method: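 Differentiated HepaRG cells, in serum-free induction medium with 0.5% DMSO, exposed 48 h in duplicate to 8-point half-log series from 100 uM. FOXO1 mRNA measured by TaqMan qRT-PCR, normalized to ACTB, GAPDH, POLR2A; bidirectional fit versus DMSO.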

A short description of assay [15]: CEETOX_H295R_TESTO: CeeTox H295R High-throughput Steroidogenesis Assay for Testosterone (TESTO) (AID 2283457). The settings on record: actives raise or lower the signal. The gist of the method:
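H295R human adrenal cells in DMEM/F12 with ITS+ and Nu-Serum, exposed to chemicals for 48 h. Testosterone in medium measured by MTBE extraction, reverse-phase HPLC-MS/MS; bidirectional fit versus DMSO baseline. MTT viability checked in same wells.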

Read-out in assay [16]: growth arrest and DNA damage 45 (GADD45A), GADD45A (gene 1647)
The assay is described as follows: LTEA_HepaRG_GADD45A: Life Technologies and Expression Analysis (LTEA) Assay for growth arrest and DNA damage 45 (GADD45A) using HepaRG (AID 2283458). The settings on record: mRNA level, 48 h; actives raise or lower the signal. The gist of the method:
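Human HepaRG liver cells are treated in duplicate for 48 h with chemicals in 0.5% DMSO, highest concentration 100 uM. Expression is read by qRT-PCR and analyzed in both directions against vehicle.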

Read-out in assay [17]: Forkhead box O3 (FOXO3), FOXO3 (gene 2309)
In words: LTEA_HepaRG_FOXO3: Life Technologies and Expression Analysis (LTEA) Assay for Forkhead box O3 (FOXO3) using HepaRG (AID 2283459). Particulars: mRNA level, 48 h; actives raise or lower the signal. Put shortly: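 Differentiated human HepaRG cells, 48 h post-plating, exposed in duplicate for 48 h in serum-free induction medium; 8-point half-log series from 100 uM in 0.5% DMSO. FOXO3 mRNA by TaqMan qRT-PCR, normalized to ACTB/GAPDH/POLR2A; bidirectional fit versus DMSO.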

Read-out in assay [18]: ABC Transporter (ABCB1), ABCB1 (gene 5243)
In words: LTEA_HepaRG_ABCB1: Life Technologies and Expression Analysis (LTEA) Assay for ABC Transporter (ABCB1) using HepaRG (AID 2283460). The settings on record: mRNA level, 48 h; actives raise or lower the signal. Put shortly: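 HepaRG cells exposed in duplicate for 48 h in serum-free induction medium to eight half-log concentrations up to 100 uM in 0.5% DMSO. ABCB1 mRNA quantified by qRT-PCR, normalised to ACTB, GAPDH and POLR2A; fitted bidirectionally versus DMSO.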

Read-out in assay [19]: growth arrest and DNA damage 45 (GADD45B), GADD45B (gene 4616)
In words: LTEA_HepaRG_GADD45B: Life Technologies and Expression Analysis (LTEA) Assay for growth arrest and DNA damage 45 (GADD45B) using HepaRG (AID 2283461). The settings on record: mRNA level, 48 h; actives raise or lower the signal. Put shortly: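 Differentiated HepaRG cells, plated 48 h then switched to serum-free induction medium, were exposed 48 h in duplicate to eight half-log concentrations from 100 uM in 0.5% DMSO; mRNA quantified by qRT-PCR, normalized to ACTB/GAPDH/POLR2A, bidirectional fit versus DMSO.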

Structures are written as SMILES. The source made the active and inactive calls. Rule for the calls: active = hit-call score of the fitted dose curve at least 0.9, where 1 is the maximum; inactive = score below 0.9.

Our source for the AC50 and outcome values is PubChem BioAssay (EPA / NIEHS).

Fatty acid synthase (Homo sapiens), sequence (P49327 whole entry, looked up): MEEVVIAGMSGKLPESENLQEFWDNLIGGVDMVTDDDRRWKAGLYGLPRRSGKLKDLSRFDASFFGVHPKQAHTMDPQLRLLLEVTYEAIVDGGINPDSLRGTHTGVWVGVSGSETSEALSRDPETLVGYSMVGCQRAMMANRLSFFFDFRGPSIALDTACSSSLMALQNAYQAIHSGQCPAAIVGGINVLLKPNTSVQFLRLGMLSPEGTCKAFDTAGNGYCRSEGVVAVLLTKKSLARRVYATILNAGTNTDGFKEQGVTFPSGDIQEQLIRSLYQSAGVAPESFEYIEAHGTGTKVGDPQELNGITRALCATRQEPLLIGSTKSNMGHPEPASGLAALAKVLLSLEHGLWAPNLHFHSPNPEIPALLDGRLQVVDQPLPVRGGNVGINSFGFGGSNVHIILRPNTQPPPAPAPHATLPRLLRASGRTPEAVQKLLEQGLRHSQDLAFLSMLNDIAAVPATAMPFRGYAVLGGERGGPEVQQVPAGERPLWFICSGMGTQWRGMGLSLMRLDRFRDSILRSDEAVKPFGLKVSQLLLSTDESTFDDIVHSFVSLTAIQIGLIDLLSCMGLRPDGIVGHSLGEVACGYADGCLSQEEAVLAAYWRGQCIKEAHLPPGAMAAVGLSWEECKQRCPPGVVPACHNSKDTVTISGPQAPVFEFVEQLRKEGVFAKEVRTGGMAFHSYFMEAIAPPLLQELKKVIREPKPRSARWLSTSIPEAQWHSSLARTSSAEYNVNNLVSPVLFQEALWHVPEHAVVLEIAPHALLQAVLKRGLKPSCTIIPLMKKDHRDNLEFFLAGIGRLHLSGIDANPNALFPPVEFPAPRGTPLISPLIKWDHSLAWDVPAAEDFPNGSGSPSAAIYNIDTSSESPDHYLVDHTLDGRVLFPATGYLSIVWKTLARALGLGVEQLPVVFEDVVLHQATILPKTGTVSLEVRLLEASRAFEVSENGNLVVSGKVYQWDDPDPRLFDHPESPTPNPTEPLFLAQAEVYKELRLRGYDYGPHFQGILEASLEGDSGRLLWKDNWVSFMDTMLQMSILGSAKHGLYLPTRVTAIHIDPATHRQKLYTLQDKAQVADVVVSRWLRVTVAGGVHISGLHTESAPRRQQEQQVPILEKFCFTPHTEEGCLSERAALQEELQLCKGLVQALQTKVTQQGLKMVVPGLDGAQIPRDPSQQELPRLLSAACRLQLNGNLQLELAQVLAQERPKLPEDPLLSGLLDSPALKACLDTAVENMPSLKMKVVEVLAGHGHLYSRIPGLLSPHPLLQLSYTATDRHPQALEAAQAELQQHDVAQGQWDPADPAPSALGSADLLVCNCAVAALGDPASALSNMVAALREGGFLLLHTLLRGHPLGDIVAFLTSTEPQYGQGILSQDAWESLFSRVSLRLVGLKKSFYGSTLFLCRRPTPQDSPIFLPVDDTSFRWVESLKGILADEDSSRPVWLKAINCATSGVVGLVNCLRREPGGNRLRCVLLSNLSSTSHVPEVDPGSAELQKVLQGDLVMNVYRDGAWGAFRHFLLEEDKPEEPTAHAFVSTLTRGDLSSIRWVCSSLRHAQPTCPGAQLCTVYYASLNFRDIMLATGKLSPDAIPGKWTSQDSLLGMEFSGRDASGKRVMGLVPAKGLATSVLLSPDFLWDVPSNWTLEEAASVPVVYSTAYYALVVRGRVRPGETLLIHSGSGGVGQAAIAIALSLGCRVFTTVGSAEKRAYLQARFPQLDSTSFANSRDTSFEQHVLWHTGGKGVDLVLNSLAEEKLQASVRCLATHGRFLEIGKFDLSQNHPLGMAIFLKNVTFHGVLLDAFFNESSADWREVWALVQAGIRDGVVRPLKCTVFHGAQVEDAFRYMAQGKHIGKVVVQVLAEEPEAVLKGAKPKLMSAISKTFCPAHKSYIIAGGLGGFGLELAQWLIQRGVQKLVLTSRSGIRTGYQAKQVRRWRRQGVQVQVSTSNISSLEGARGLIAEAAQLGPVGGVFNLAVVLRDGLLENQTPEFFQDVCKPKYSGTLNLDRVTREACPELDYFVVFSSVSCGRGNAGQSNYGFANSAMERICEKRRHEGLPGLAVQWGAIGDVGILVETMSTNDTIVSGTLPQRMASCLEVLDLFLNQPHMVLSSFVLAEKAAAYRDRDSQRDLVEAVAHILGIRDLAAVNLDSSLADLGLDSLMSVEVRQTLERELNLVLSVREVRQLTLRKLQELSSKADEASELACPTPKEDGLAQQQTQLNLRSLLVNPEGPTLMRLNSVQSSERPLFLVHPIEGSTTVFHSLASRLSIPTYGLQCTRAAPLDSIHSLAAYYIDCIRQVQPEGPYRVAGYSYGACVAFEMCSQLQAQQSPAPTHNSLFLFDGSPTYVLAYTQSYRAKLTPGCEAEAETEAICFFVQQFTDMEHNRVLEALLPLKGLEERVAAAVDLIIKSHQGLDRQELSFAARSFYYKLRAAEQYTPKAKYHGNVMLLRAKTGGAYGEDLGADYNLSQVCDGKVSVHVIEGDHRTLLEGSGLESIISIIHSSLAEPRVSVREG

For the compound `CCC(C)(C)C(=O)OC1=C(c2ccc(Cl)cc2Cl)C(=O)OC12CCCCC2`, the AC50 in assay [1] was 739 nM (active); in [4] it was 593 nM (active); in assay [6] it was 15.1 µM (active); in assay [11] it was 66.4 µM (active); in [12] it was 50 µM (active). Further, the call in assay [2], in [3], in [5], in assay [7], in [8] and in [9] was inactive. Besides, the call in assay [10], in assay [13], in [14], in assay [15], in assay [16] and in assay [17] was inactive. Also, the outcome in assay [18] and in [19] was inactive.
Take `CCCN(CCOc1c(Cl)cc(Cl)cc1Cl)C(=O)n1ccnc1`: the AC50 is 35.8 nM (active) in [1]; 211 nM (active) in assay [4]; 77.4 µM (active) in [6]; 30.5 µM (active) in assay [8]; 32.1 µM (active) in [10]; 33 µM (active) in assay [11]. The half-maximal activity concentration (AC50) in [12] was 2.56 µM (active); in assay [13], 85.2 µM (active); in assay [14], 88.7 µM (active); in [16], 45.8 µM (active); in [18], 3.22 µM (active). Further, the compound was classed as inactive in assay [5], in assay [7], in assay [17] and in assay [19].
Regarding `CNC(=O)Oc1ccccc1OC(C)C`, the result in assay [1], in assay [2], in [3], in assay [4], in [5] and in assay [6] was inactive. Further, the result in [7], in assay [8], in [10], in [11], in assay [12] and in assay [13] was inactive. For the same compound, the result in assay [14], in [16], in assay [17], in assay [18] and in [19] was inactive.

In general, AC50 refers to the concentration giving half of the maximal activity seen.
